These results are taken from publication PMC10726135, “HNF4α isoforms regulate the circadian balance between carbohydrate and lipid metabolism in the liver”.

Whole data set: some 18,000 sequences, median “log2 normalized intensity” near 0.39, cut for the highest 2% near 6.6. Only a selection was taken, and the highest values are over-represented in it overall.

The target in the experiment is T1, HNF4alpha2 (COS-7 nuclear extract) (Homo sapiens, UniProt P41235 1-474).
T1 sequence: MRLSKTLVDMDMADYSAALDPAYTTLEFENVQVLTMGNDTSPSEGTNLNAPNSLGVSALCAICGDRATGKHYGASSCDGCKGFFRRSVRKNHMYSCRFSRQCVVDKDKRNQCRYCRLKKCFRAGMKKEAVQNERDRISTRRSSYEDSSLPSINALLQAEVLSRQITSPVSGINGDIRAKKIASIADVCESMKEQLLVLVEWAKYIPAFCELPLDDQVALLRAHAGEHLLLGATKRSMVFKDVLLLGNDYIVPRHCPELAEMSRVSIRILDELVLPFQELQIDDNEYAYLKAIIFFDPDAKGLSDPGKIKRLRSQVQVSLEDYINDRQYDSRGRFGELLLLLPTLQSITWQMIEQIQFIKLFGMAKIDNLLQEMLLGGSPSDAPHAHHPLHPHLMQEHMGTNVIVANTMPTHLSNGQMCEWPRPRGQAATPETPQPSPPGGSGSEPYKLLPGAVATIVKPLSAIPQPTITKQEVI
Briefly: protein-binding microarray; COS-7 nuclear extract on double-stranded Agilent 4x180k PBM; binding buffer, salt, pH and temperature not given in the material; high values mean tight binding. The settings on record: chain copies: 2; label: 3' end of strand 1 on the slide; dsDNA, one strand shown. An outline of the steps:
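Binding signal is the background-corrected, normalized gProcessedSignal calculated by Agilent software. It was measured by applying nuclear extracts of COS-7 cells transiently transfected with a human HNF4α isoform expression vector to a custom Agilent SurePrint G3 4x180k array of ~44,000 double-stranded ~60-nt test sequences in quadruplicate, then imaging bound HNF4α on an Agilent G2565CA scanner at 2-µm resolution.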
In the case of “TTACAACGCTGTTGTCTGTGACTGGGGTCAGCCTAGGGAGATTAGAGTATCGGTCGA”, the binding signal worked out at 3.66 log2 normalized intensity.
For “GGCCTGATAGATTTTGCATTGCTCACATAGGCCTAGGGAGATTAGAGTATCGGTCGA” the value was -0.988 log2 normalized intensity.
For “CCTCCAGGGAGGGGAGAGGGGGTTAAAGGTGCCTAGGGAGATTAGAGTATCGGTCGA” the value was 1.22 log2 normalized intensity.
Regarding “TGAGAGAGCATCCAGATAAAGCTGAAGAAAGCCTAGGGAGATTAGAGTATCGGTCGA”, the binding signal came out at -0.814 log2 normalized intensity.
For “CCCCCACACCATTAGAGAACATGTACTTTGGCCTAGGGAGATTAGAGTATCGGTCGA” the value was 3.32 log2 normalized intensity; for “CTCTCAACTCAGTGAGGGCTATTGACAAAGGCCTAGGGAGATTAGAGTATCGGTCGA”, -0.637 log2 normalized intensity.
For “AGCCCCAACCCACTGTTGCCCCTTCCAAAGGCCTAGGGAGATTAGAGTATCGGTCGA” the value was 4.68 log2 normalized intensity; for “GGAGATAACCCATCTGGGGAAAGTGCAAGGGCCTAGGGAGATTAGAGTATCGGTCGA”, -0.913 log2 normalized intensity.
On to “TTTGGAATTCCCTGCAAGGACAAAGGTCATGCCTAGGGAGATTAGAGTATCGGTCGA”, for which the binding signal amounted to 6.87 log2 normalized intensity.
For “CCTTTGGTGCCTCTTTTTTCTTGTTGACTTGCCTAGGGAGATTAGAGTATCGGTCGA” the value was 2.44 log2 normalized intensity; for “TATGCCCCCCCACCCCACACACACACAGCAGCCTAGGGAGATTAGAGTATCGGTCGA”, 6.17 log2 normalized intensity; for “GAATCTACAGAATTCTCATGGAGGACTTTGGCCTAGGGAGATTAGAGTATCGGTCGA”, 2.77 log2 normalized intensity.
Turning to “GGTGGACTTTGTAGCTCAAACAGTCTAAAAGCCTAGGGAGATTAGAGTATCGGTCGA”, the binding signal was 2.3 log2 normalized intensity.
“AATGTTTGTAGGGACTTTGACCCCTAAAACGCCTAGGGAGATTAGAGTATCGGTCGA”: the binding signal was 8.73 log2 normalized intensity.
For “GAGTTTAGGCATTCTTAGACACAGTCTGAGGCCTAGGGAGATTAGAGTATCGGTCGA” the value was -0.227 log2 normalized intensity; for “CAATGCCCCAGAAAGCCAGCAGGGGCTGCTGCCTAGGGAGATTAGAGTATCGGTCGA”, -0.844 log2 normalized intensity; for “GCTGACCTTTGGTCTAAACCTACTTAGATCGCCTAGGGAGATTAGAGTATCGGTCGA”, 4.25 log2 normalized intensity.
To “TTTTCCACCCTCCCCTCCCCCTCCTCCCCTGCCTAGGGAGATTAGAGTATCGGTCGA” belongs 7.13 log2 normalized intensity; to “GCCACGGTCAGCAATGTGGACTTTGTCCTGGCCTAGGGAGATTAGAGTATCGGTCGA”, 9.67 log2 normalized intensity.
To “ATTTTTCCCTTTGATATTTATCAAGATGAAGCCTAGGGAGATTAGAGTATCGGTCGA” belongs 0.736 log2 normalized intensity; to “TGTACAGGACCATGTTCTCCTAAAGTGACTGCCTAGGGAGATTAGAGTATCGGTCGA”, -0.786 log2 normalized intensity.
For the sequence “ACATGAGCTAGTGCTAAAGGTCATATCCAAGCCTAGGGAGATTAGAGTATCGGTCGA”, the binding signal was 4.2 log2 normalized intensity.
To “AAGTGACCCTGGTCTTTGCCCTTTCCTAGAGCCTAGGGAGATTAGAGTATCGGTCGA” belongs 3.39 log2 normalized intensity.
As to “CAATCCTGGAGAAGGAGCACCAATGACCTTGCCTAGGGAGATTAGAGTATCGGTCGA”, the binding signal was found to be 3.47 log2 normalized intensity.
To “TCTGCCTTTTATCTATTTGTCGCCTCTGACGCCTAGGGAGATTAGAGTATCGGTCGA” belongs 0.141 log2 normalized intensity.
To “TGGGCTCGGCGCTCCGCTTACTCGGCCTGGGCCTAGGGAGATTAGAGTATCGGTCGA” belongs -0.994 log2 normalized intensity; to “TGGGCCCACAGATGATCAAAGGTCAGTCTTGCCTAGGGAGATTAGAGTATCGGTCGA”, 6.53 log2 normalized intensity; to “CACTATCACCAGGATGGGCCATGACCTTTAGCCTAGGGAGATTAGAGTATCGGTCGA”, 4.48 log2 normalized intensity.
For “AAGAGTCAAAGGGCAAAGGAATAAAATAGCGCCTAGGGAGATTAGAGTATCGGTCGA” the value was -0.272 log2 normalized intensity.
Regarding “CTCAAGTGACCTTTGACCTCTGGCCTTTGCGCCTAGGGAGATTAGAGTATCGGTCGA”, the binding signal came to 10.2 log2 normalized intensity.
For “CTTTAGGACTTTGAACCTTGGGTCTGTAATGCCTAGGGAGATTAGAGTATCGGTCGA” the value was 6.04 log2 normalized intensity; for “GCCACATTCCCCGACTCCTGGGTGTGAGATGCCTAGGGAGATTAGAGTATCGGTCGA”, 0.517 log2 normalized intensity; for “GCTAGTAAGGAGCTGAGTCATAGTGGACTTGCCTAGGGAGATTAGAGTATCGGTCGA”, 3.44 log2 normalized intensity.
On to “TCTTATGTCCCTCCTGACCTTTGGACTTGAGCCTAGGGAGATTAGAGTATCGGTCGA”, for which the binding signal was determined as 10.3 log2 normalized intensity.
Take “TGGACTTTGGAATTAAGGAGATTTGGCTTTGCCTAGGGAGATTAGAGTATCGGTCGA”: the binding signal worked out at 4.84 log2 normalized intensity.
On to “GAGAAAAAGTCAACACTTAGGGTGGATACTGCCTAGGGAGATTAGAGTATCGGTCGA”, for which the binding signal was found to be -0.81 log2 normalized intensity.
For “TTTTTTTTTTGAGATGGAATCTTGCCCTGTGCCTAGGGAGATTAGAGTATCGGTCGA” the value was 3.18 log2 normalized intensity; for “TATGAGAGAGAGAGAGAGGTGGGCAAAGGTGCCTAGGGAGATTAGAGTATCGGTCGA”, 1.53 log2 normalized intensity.
To “TTGAAGCTCCAAGATAGGAATGTACATAATGCCTAGGGAGATTAGAGTATCGGTCGA” belongs 1.11 log2 normalized intensity.
For “GTCCAAAGGTCAGCAAGCCTGGAGTTCTGAGCCTAGGGAGATTAGAGTATCGGTCGA” the value was 4.22 log2 normalized intensity.
Turning to “TGACCTTTGTCCTGGCACAACTGGATGGTGGCCTAGGGAGATTAGAGTATCGGTCGA”, the binding signal amounted to 5 log2 normalized intensity.
To “GGACTTGATCCATTCTACCCCTGTGGTTGAGCCTAGGGAGATTAGAGTATCGGTCGA” belongs 2.25 log2 normalized intensity; to “GGGCCCAGGGTTCTCTGTGACCTTTGGAAGGCCTAGGGAGATTAGAGTATCGGTCGA”, 8.2 log2 normalized intensity; to “GGCGGCTAGTGTACAGGTGACCTTTGGAATGCCTAGGGAGATTAGAGTATCGGTCGA”, 8.95 log2 normalized intensity.
“GGAAGTCCAGCATTCTTTTCCCCATACCAGGCCTAGGGAGATTAGAGTATCGGTCGA”: the binding signal amounted to 1.33 log2 normalized intensity.
To “ATTCCAAAAAGCTTTTGTCATGACCTTCGCGCCTAGGGAGATTAGAGTATCGGTCGA” belongs 4.71 log2 normalized intensity.
